# Laboratory results: the supplement of paper PMC6555819
# Key:
# Experiment in all cases: PBM binding z-score (relative to random genomic background probes); higher = stronger binding; sequences stand for … in GC…GCGATTGACAGCGTAGAATGAAGG
# [1] = tested on: FXR:RXRa (NR concentration 270 nM, RXRa partner concentration 90 nM)
# Procedure, shortened: (§1)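 Ligand-free nuclear receptor dimers were applied to custom Agilent 4×180K protein-binding microarrays whose double-stranded probes carried direct-repeat seeds, single-nucleotide variants, half-site ablations and random human genomic background sequences in 34-nt variable regions. Incubation lasted 1 h. Binding z-scores were computed against the random background probes from regression-normalized fluorescence.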
# [2] = tested on: LXRa:RXRa (NR concentration 270 nM, RXRa partner concentration 90 nM)
# Procedure, shortened: as §1
# [3] = tested on: LXRa homodimer (NR concentration 270 nM)
# Procedure, shortened: as §1
# [4] = tested on: LXRb:RXRa (NR concentration 270 nM, RXRa partner concentration 90 nM)
# Procedure, shortened: as §1
# [5] = tested on: LXRb homodimer (NR concentration 270 nM)
# Procedure, shortened: as §1
# [6] = tested on: PPARa:RXRa (NR concentration 270 nM, RXRa partner concentration 90 nM)
# Procedure, shortened: as §1
# [7] = tested on: PPARg:RXRa (NR concentration 180 nM, RXRa partner concentration 90 nM)
# Procedure, shortened: as §1
# [8] = tested on: PPARg:RXRa 270nM:90nM, anti-RXR (NR concentration 270 nM, RXRa partner concentration 90 nM)
# Procedure, shortened: as §1
# [9] = tested on: PPARg:RXRa 30nM:10nM, anti-RXR (NR concentration 30 nM, RXRa partner concentration 10 nM)
# Procedure, shortened: as §1
# [10] = tested on: PPARg:RXRa 90nM:30nM, anti-RXR (NR concentration 90 nM, RXRa partner concentration 30 nM)
# Procedure, shortened: as §1
# [11] = tested on: PPARg:RXRa DBDmut IVT, anti-RXR (DBD mutation: RXRa K156A/R161A, NR concentration 270 nM, RXRa partner concentration 90 nM)
# Procedure, shortened: as §1
# [12] = tested on: PPARg:RXRa IVT, anti-PPARg (NR concentration 270 nM, RXRa partner concentration 90 nM)
# Procedure, shortened: as §1
# [13] = tested on: PPARg DBDmut:RXRa IVT, anti-PPARg (DBD mutation: PPARg1 K132A/R137A, NR concentration 270 nM, RXRa partner concentration 90 nM)
# Procedure, shortened: as §1
# [14] = tested on: PPARg DBDmut IVT, anti-PPARg (DBD mutation: PPARg1 K132A/R137A, NR concentration 270 nM)
# Procedure, shortened: as §1
# [15] = tested on: PPARg homodimer (NR concentration 180 nM)
# Procedure, shortened: as §1
# [16] = tested on: PXR:RXRa (NR concentration 270 nM, RXRa partner concentration 90 nM)
# Procedure, shortened: as §1
# [17] = tested on: PXR homodimer (NR concentration 270 nM)
# Procedure, shortened: as §1
# [18] = tested on: RARa:RXR (NR concentration 270 nM, RXRa partner concentration 90 nM)
# Procedure, shortened: as §1
# [19] = tested on: RARa homodimer (NR concentration 270 nM)
# Procedure, shortened: as §1
# [20] = tested on: RARb:RXRa (NR concentration 270 nM, RXRa partner concentration 90 nM)
# Procedure, shortened: as §1
Sequence,PBM binding z-score [1],PBM binding z-score [2],PBM binding z-score [3],PBM binding z-score [4],PBM binding z-score [5],PBM binding z-score [6],PBM binding z-score [7],PBM binding z-score [8],PBM binding z-score [9],PBM binding z-score [10],PBM binding z-score [11],PBM binding z-score [12],PBM binding z-score [13],PBM binding z-score [14],PBM binding z-score [15],PBM binding z-score [16],PBM binding z-score [17],PBM binding z-score [18],PBM binding z-score [19],PBM binding z-score [20]
TTACCAAGGTGAAGGTCGTTTATCCCTCTGTAGA,1.45,1.55,0.229,1.54,-0.0351,2.47,2.42,3.95,1.78,3.31,2.02,3.38,0.35,0.225,0.696,1.7,0.623,1.65,-0.48,2.2
CCTGCTAGGTCAATGGTCAGTTAAAGCAGCTCGC,3.02,2.09,0.0181,1.53,-0.0412,3.22,4.36,4.88,2.78,4.69,4.28,3.9,-0.811,-0.609,1.46,0.845,-0.135,1.69,-0.34,3.95
AGAACGAGGGCACGCTGAGTTGATAACAGAGTAG,0.997,0.505,-0.474,0.399,-0.662,2.29,2.11,1.82,0.679,1.14,4.19,3.68,0.246,0.187,0.159,1.33,0.018,0.895,-0.194,2.4
TCGAGAAGGTTAGTCGGGGCATTCAGCCAACATA,0.663,0.631,-0.271,0.863,-0.323,1.32,0.00646,1.2,1.72,1.33,1.32,0.682,-0.513,-0.49,0.545,0.807,0.434,0.664,-0.434,1.36
GATACAGGGTCAGCTAGAGGCCTGAGTATGGAAA,4.07,2.14,-0.546,1.75,-0.639,4.25,3.02,2.86,0.545,1.56,1.41,1.85,-0.274,-0.805,1.14,1.73,-0.266,2.75,-0.534,3.74
ATAATGAGGTTATTAAGATCAGGGAATTGCGGTC,1.9,2.12,0.684,1.48,1.07,2.81,1.91,2.14,0.859,1.5,3.45,3.21,1.46,0.952,1.12,1.58,0.876,1.76,0.951,1.47
ATCTCTAGGTAAAGATAGTTCAGCGAATGCAAAT,0.212,4.41,0.481,0.836,0.431,0.777,0.334,0.42,0.395,0.368,2.37,1.47,0.72,1.31,0.488,0.995,0.643,0.739,1.34,0.964
CTACCAAGGTGTACAAGGTCGTTGATTACTATTC,0.534,0.766,0.255,1.26,-0.288,1.31,0.268,0.583,-0.154,0.498,0.458,0.771,0.278,0.0269,0.61,1.61,1.18,1.47,0.124,0.901
CCTAGTTGGTCAAGGTTACACACGCTATAGGTAC,1.22,1.09,0.67,1.4,0.618,1.79,1.82,2.2,0.763,1.81,1.65,2.24,1.11,1.66,2.04,1.19,1.09,1.6,1.63,1.99
ATCTCTAGGTAACAAGTTCAGCGAAAGAGAGGAC,0.684,0.959,0.732,0.934,1.33,2.01,1.88,2.43,0.884,2.22,3.7,2.88,1.31,2.15,1.32,1.9,1.83,1.15,1.27,1.81
TCGATTAGGTTAGGGGCATTCAGAATGGCGTCGA,0.719,0.542,0.0424,1.5,0.612,1.46,0.358,2.01,2.41,2.22,1.99,0.798,-0.691,0.33,1.07,0.603,0.447,0.692,0.352,1.57
ACTGACGGGTCAACGAGGTTATAGCACGCGTATA,5.56,4.16,0.67,3.43,0.166,5.03,3.34,3.77,0.997,2.17,0.94,2.54,0.338,0.241,1.88,4.39,2.3,4.36,0.626,3.87
TCATATACGTAAAGGTGAAAGTCGAACGATATGA,0.717,1.21,-0.0647,1.44,0.339,2.63,1.64,2.52,3.86,3.15,1.6,1.61,1.06,2,0.594,1.1,-0.24,1.55,0.587,2.04
ATCTCTAGGTAACCAAGATCAGTGAATGCCGAAC,0.221,0.126,0.199,0.274,0.276,0.613,0.694,0.588,0.161,0.426,2.88,2.67,0.887,1.13,0.619,0.0058,0.344,0.377,0.145,0.119
CCAGACAGGTGAGAAGGTAACTCATCCTCGATTA,0.223,0.195,0.213,0.16,-0.283,0.773,0.558,0.703,0.0272,0.508,1.17,0.6,-0.78,0.324,0.757,0.375,0.22,0.525,0.718,0.607
